We go through 14 compounds from PubChem BioAssay.

Activity calls are given as the source filed them.

Test [1] can be described thus: A549 cell viability effects, profiling panel, calcein-AM fluorescence, 48 h, basal (AID 1162). As to conditions: higher = more signal.
Test [2] is described as follows: adipocyte viability effects, profiling panel, cell-based, 3T3-L1 adipocytes, calcein-AM fluorescence, 48 h, basal (AID 1163). As to conditions: 3T3-L1 adipocytes viability, higher = more signal.
The nature of test [3]: HepG2 cell viability effects, profiling panel, calcein-AM fluorescence, 48 h, basal (AID 1164). As to conditions: higher = more signal.
Test [4] in a line: MM1S cell viability effects, profiling panel, calcein-AM fluorescence, 48 h, basal (AID 1165).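 Also: viability of MM1S multiple myeloma cells under basal unstimulated conditions.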 As to conditions: higher = more signal.
Test [5] in a line: basal RPMI8226 viability, no added stimulus, profiling panel, cell-based, calcein-AM fluorescence, 48 h, PK04 Diversity Set (AID 1166).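 Also: cells grown under basal conditions without added stimulus.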 As to conditions: RPMI8226 myeloma viability, higher = more signal.
Test [6] can be described thus: basal HepG2 mitochondrial membrane potential changes, profiling panel, cell-based, JC-1 fluorescence, 24 h, 100 nL compound (AID 1167). As to conditions: higher = more signal.
The nature of test [7]: basal 3T3-L1 adipocyte mitochondrial potential changes, profiling panel, cell-based, JC-1 fluorescence, 3T3-L1 adipocytes, 24 h, 100 nL compound (AID 1168). As to conditions: JC-1 mitochondrial fluorescence, higher = more signal, called active from +8 up or from −8 down.
A short description of test [8]: basal RPMI8226 mitochondrial membrane potential changes, profiling panel, cell-based, JC-1 fluorescence, 24 h, 100 nL compound (AID 1169). As to conditions: RPMI8226 myeloma, JC-1 mitochondrial potential fluorescence, higher = more signal.
Test [9] in a line: basal MM1S mitochondrial membrane potential changes, profiling panel, cell-based, JC-1 fluorescence, 24 h, 100 nL compound (AID 1170). As to conditions: higher = more signal.
Test [10] is described as follows: A549 lung cancer cell viability effects, profiling panel, resazurin fluorescence, 24 h, PK04 Diversity Set (AID 1171). As to conditions: higher = more signal, called active from +8 up or from −8 down. A general note: Alamar Blue is a resazurin reagent that responds to reducing activity.
Also: test concentration not given here.

For `C=C(C)[C@@H]1CC=C(C(O)C2C=CC3C(=O)N(c4ccccc4)C(=O)C3N2Nc2ccc(C#N)cc2)CC1` (stereo not given in full), the z-score is -0.391 in test [1]; -0.575 in test [2]; 0.166 in test [3]; -0.331 in test [4]; 0.0001 in [5]; -2.47 in [6]. Further, the z-score was -2.61 (inactive) in test [7], -0.671 in test [8], -0.641 in [9] and -0.31 (inactive) in test [10].

On to `CCOC(=O)C=Cc1ccccc1O`, for which the z-score in test [1] was -0.759; in test [2], 0.234; in [3], -0.944; in [4], 0.226; in test [5], -0.529; in test [6], -0.503. For the same compound, the z-score is -0.35 (inactive) in test [7], -0.986 in test [8], -1.64 in test [9] and 0.0931 (inactive) in [10].

For `COC(=O)C(CC#Cc1ccc2c(c1)[C@]1(C(=O)N2)[C@H](c2ccc(O)cc2)N2[C@H](c3ccccc3)[C@H](c3ccccc3)OC(=O)[C@H]2[C@@H]1C(=O)N1CCCCCCC1)C(=O)OC`, the z-score in test [1] was 1.58; in [2], 0.581; in [3] it was 1.98; in [4] it was 0.362; in [5], -2.56; in [6] it was 0.945. The z-score is -0.174 (inactive) in test [7], -0.799 in [8], -0.158 in [9] and -0.636 (inactive) in [10].

For `CC1(C)C(=O)C(c2ccccc2)=C2CN3C(=O)N(CCc4ccccc4)C(=O)C3(Cc3ccc(C(F)(F)F)cc3)C=C21` (stereo not given), the z-score was -0.902 in test [1]; -0.586 in test [2]; 0.409 in test [3]; -1.49 in test [4]; -1.75 in test [5]; -2.08 in test [6]. For the same compound, the z-score in test [7] is -2 (inactive); in test [8], -0.00804; in test [9] it was -0.421; in test [10], 0.43 (inactive).

On to `COC(=O)C1=CC(CCCO)=CC(C)N(Cc2cccc(OC(F)(F)F)c2)C=C1C(=O)OC` (stereo not given), for which the z-score in test [1] was 1.35; in [2], 0.0937; in test [3], 0.966; in test [4], 0.403; in [5], 0.286; in [6] it was 1.12. Further, the z-score in test [7] was 0.612 (inactive); in test [8] it was -0.0402; in test [9], -0.645; in test [10], -0.149 (inactive).

In the case of `COC(=O)[C@@]1(Cc2ccc(OC)cc2)[C@H]2c3cc(C(=O)N4CCCC4)n(Cc4cc(C)n(C)n4)c3C[C@H]2CN1C(=O)c1ccccc1`, the z-score was -0.0671 in test [1]; -0.471 in test [2]; 0.851 in test [3]; 0.559 in test [4]; 0.192 in test [5]; 3.05 in [6]. Further, the z-score was 0.00691 (inactive) in [7], -0.475 in [8], -1.37 in test [9] and 0.0924 (inactive) in test [10].

Regarding `COc1cccc(/C=C(\C#N)C(=O)Nc2c(C)n(C)n(-c3ccccc3)c2=O)c1`, the z-score in test [1] is 2.14; in [2], 1.12; in test [3] it was 1.01; in test [4] it was -0.485; in test [5], 0.101; in test [6] it was 0.778. Besides, the z-score in [7] is 0.159 (inactive); in test [8], 0.505; in [9], -0.535; in test [10], -0.589 (inactive).

For `Cc1ccc(S[C@]2(C(=O)NC(C)C)CC(=O)N(C(C)C)[C@@H]2c2ccc(CO)cc2I)cc1`, the z-score in test [1] was 0.931; in [2], -0.134; in [3], 0.0096; in test [4], -2.39; in test [5], -1.38; in test [6] it was 1.09. Moreover, the z-score in test [7] was 0.389 (inactive); in test [8], -0.312; in [9] it was -1.32; in test [10], -0.0361 (inactive).

`CC(C)CCC[C@@H](C)[C@H]1CC[C@@]2(C)C3=C(CC[C@]12C)[C@@]1(C)CC[C@H](OC(=O)c2ccccc2)C(C)(C)C1CC3` (stereo not given in full): the z-score was 0.667 in test [1]; 0.635 in test [2]; 0.771 in [3]; 0.34 in [4]; 0.201 in test [5]; 1.73 in test [6]. Besides, the z-score is 1.1 (inactive) in test [7], -0.671 in [8], -2.12 in test [9] and 0.774 (inactive) in [10].

For `CCCCC(=C=CC[C@H](O)c1ccc(OCCO)cc1)C[C@H](O)c1cc(Cl)cc(Cl)c1O`, the z-score in [1] is -0.217; in [2] it was -0.185; in [3] it was -0.197; in test [4], -3.34; in test [5] it was -2.76; in [6] it was -2.43. The z-score in [7] is -0.368 (inactive); in [8] it was -0.773; in test [9] it was -0.349; in test [10], 1.17 (inactive).

Regarding `COCCOC(=O)N1C(=O)[C@@]2(c3cc(C#Cc4ccc(OC)cc4)ccc31)[C@H](c1ccc(OCCO)cc1)N1[C@H](c3ccccc3)[C@H](c3ccccc3)OC(=O)[C@H]1[C@@H]2C(=O)Nc1nc2ccccc2s1`, the z-score is -0.922 in test [1]; 0.829 in test [2]; -1.26 in test [3]; -0.569 in [4]; -1.26 in [5]; -2.86 in test [6]. For the same compound, the z-score in [7] is 3.99 (inactive); in [8] it was -0.735; in test [9], -1.13; in [10], -0.285 (inactive).

With `C=C(/C(=C/C[C@@H](OC(C)=O)c1ccc(OCCO)cc1)c1cc(C(=O)OC)ccc1OC)C(C)C`, the z-score in test [1] is 0.679; in test [2], -0.345; in test [3], 0.747; in test [4] it was -1.83; in test [5], -0.385; in test [6] it was 0.149. The z-score in test [7] is -0.852 (inactive); in test [8], -0.799; in test [9], -0.8; in test [10] it was 0.627 (inactive).

In the case of `CC(CO)N1C(=O)[C@@H]2[C@H]3C(=O)OCC=C[C@H]3OC23C=CCN(c2ccc(Cl)cc2)C(=O)[C@@H]13` (stereo not given in full), the z-score in test [1] is 0.0473; in test [2] it was 0.311; in [3] it was 0.336; in [4], 0.829; in [5] it was -0.485; in test [6], -0.321. Also, the z-score in test [7] is -0.574 (inactive); in test [8], -0.818; in test [9] it was 0.0977; in [10] it was 0.957 (inactive).

Take `CCCNC(=O)[C@@]1(C)c2ccccc2C(=O)N(Cc2ccccc2)[C@H]1c1ccc(CO)cc1`: the z-score in test [1] is -0.0623; in test [2], 0.47; in [3], 1.03; in test [4] it was -0.542; in test [5], 0.485; in test [6], 4.13. The z-score in test [7] is -0.0853 (inactive); in [8], -0.415; in test [9] it was 1.14; in test [10], 1.47 (inactive).
